# From the supplement of paper PMC6992640
# ± gives the standard deviation of the averaged measurements.
# What was measured:
# Assay in all cases: cell viability (% of vehicle); higher = less cytotoxic
# HCI01 [1] = cells of a triple-negative basal-like breast cancer xenograft; conditions: 10 µM; 72 h
# HCI03 = cells of an ER-positive luminal breast cancer xenograft; conditions: 10 µM; 72 h
# HCI09 = cells of a triple-negative luminal androgen receptor type breast cancer xenograft; conditions: 10 µM; 72 h
# HCI11 = cells of an ER-positive luminal breast cancer xenograft; conditions: 10 µM; 72 h
# HCI13 = cells of an ER-positive luminal breast cancer xenograft; conditions: 10 µM; 72 h
# HCI16 = cells of a triple-negative basal-like breast cancer xenograft; conditions: 10 µM; 72 h
# UCD52 [2] = cells of a triple-negative basal-like breast cancer xenograft; conditions: 10 µM; 72 h
# WHIM2 [3] = cells of a triple-negative basal-like breast cancer xenograft; conditions: 10 µM; 72 h
# WHIM30 [4] = cells of a triple-negative basal-like breast cancer xenograft; conditions: 10 µM; 72 h
# HCI01 [5] = conditions: 1 µM; 72 h
# UCD52 [6] = conditions: 1 µM; 72 h
# WHIM2 [7] = conditions: 1 µM; 72 h
# WHIM30 [8] = conditions: 1 µM; 72 h
Structure (SMILES),cell viability (HCI01 [1]),cell viability (HCI03),cell viability (HCI09),cell viability (HCI11),cell viability (HCI13),cell viability (HCI16),cell viability (UCD52 [2]),cell viability (WHIM2 [3]),cell viability (WHIM30 [4]),cell viability (HCI01 [5]),cell viability (UCD52 [6]),cell viability (WHIM2 [7]),cell viability (WHIM30 [8])
CCC1(c2ccc(N)cc2)CCC(=O)NC1=O (stereo unspecified) [Aminoglutethimide],108 ± 13,113,103 ± 12,103,112 ± 12,103,93.01 ± 0.41,88.9 ± 8,108 ± 2.7,–,–,–,–
Cc1cc(C(C#N)c2ccc(Cl)cc2)c(Cl)cc1NC(=O)c1cc(I)cc(I)c1O (stereo unspecified) [Closantel],29.4 ± 6.5,104,17.7 ± 1.8,85.7,37 ± 7.8,105,61.5 ± 2.6,37.6 ± 13,87.6 ± 4,88.8,91.3,105,82.7
CC(C)N(CCNC(=O)CN1CCCC1=O)C(C)C [Pramiracetam],85.1 ± 58,155,101 ± 9.4,110,120 ± 2.3,129,108 ± 2.9,119 ± 11,–,–,–,–,–
C[C@]12CC[C@H]3[C@@H](CC[C@@]45O[C@@H]4C(O)=C(C#N)C[C@]35C)[C@@H]1CC[C@@H]2O [Trilostane],131 ± 24,119,90.1 ± 5.6,114,73.7 ± 19,103,115 ± 8.4,115 ± 15,100 ± 15,–,–,–,–
Cc1cc(C(C#N)c2ccc(Cl)cc2)c(Cl)cc1NC(=O)c1cc(I)cc(I)c1[O-].[Na+] (stereo unspecified) [Closantel Sodium],34.4 ± 1.9,114,17.978 ± 0.0048,93.2,35.4 ± 2.9,96.3,68.1 ± 7.7,44.6 ± 10,52.7 ± 0.69,93.1,90.9,106,88.2
C=CCC1(O)CCC2C3CCC4=CC(=O)CCC4=C3C=CC21C (stereo unspecified) [Altrenogest],172 ± 56,125,65.5 ± 13,78.7,137 ± 7.6,150,83.1 ± 6.5,107 ± 12,141 ± 8.9,–,–,–,–
O=P1(NCCCl)OCCCN1CCCl (stereo unspecified) [Ifosfamide],106 ± 14,107,96.28 ± 0.62,84.8,153 ± 11,74.4,104.1 ± 0.65,95.7 ± 26,109 ± 2.2,–,–,–,–
NC(=O)CN1CC(O)CC1=O (stereo unspecified) [Oxiracetam],111 ± 16,115,98.3 ± 9.9,71,123 ± 12,126,117 ± 3.4,112 ± 15,134 ± 8.7,–,–,–,–
CC(C)c1c(CN(C)C(C)Cc2ccccc2)n(C)n(-c2ccccc2)c1=O (stereo unspecified) [Famprofazone],121 ± 24,129,79.2 ± 5.1,111,85.3 ± 14,121,87.7 ± 11,97.6 ± 16,124 ± 8.3,–,–,–,–
Cc1cccc(Cc2cnc[nH]2)c1C.Cl [Detomidine HCl],118 ± 4,114,96.9 ± 30,97.2,79.4 ± 6.8,92,84.9 ± 4.3,85.5 ± 32,135 ± 3,–,–,–,–
Br.COC(=O)C1=CCCN(C)C1 [Arecoline hydrobromide],94 ± 16,135,106 ± 21,88.9,103 ± 9.4,121,121 ± 21,116 ± 1.5,114 ± 16,–,–,–,–
CCOC(=O)c1cncn1C(C)c1ccccc1 (stereo unspecified) [Etomidate],114 ± 2.7,89.8,96.6 ± 3.1,90.1,103 ± 14,77.5,88.6 ± 2.2,81.8 ± 20,117 ± 6.2,–,–,–,–
CC1C=CC=CCCC=CC=CC=CC=CC(OC2OC(C)C(O)C(N)C2O)CC2OC(O)(CC(O)C(O)CCC(O)CC(O)CC(O)CC(=O)OC(C)C(C)C1O)CC(O)C2C(=O)O (stereo unspecified) [Nystatin (Fungicidin)],121 ± 47,139,128 ± 2.6,98.5,167 ± 21,150,118 ± 0.94,96.5 ± 1.8,147 ± 6.6,–,–,–,–
C[C@@H]1CC[C@H]2[C@@H](C)C(=O)O[C@@H]3OC4(C)CC[C@@H]1[C@]32OO4 [Artemisinine],125 ± 38,139,91.1 ± 1.5,102,95.7 ± 11,153,97.45 ± 0.15,93.9 ± 15,96.3 ± 17,–,–,–,–
CNC1CC(N)C(O)C(OC2OC(CO)C(O)C3OC4(OC(C(N)CO)C(O)C(O)C4O)OC23)C1O (stereo unspecified) [Hygromycin B],66.3 ± 21,70.2,122 ± 75,110,114.5 ± 1.1,94.3,87.4 ± 22,97.2 ± 1.2,88.3 ± 23,–,–,–,–
Cn1cc(C2=C(c3cn(C4CCN(Cc5ccccn5)CC4)c4ccccc34)C(=O)NC2=O)c2ccccc21,94 ± 30,95.8,72.7 ± 44,82.3,72.1 ± 9.6,99.5,49 ± 7.5,107 ± 18,119 ± 5.6,–,–,–,–
c1ccc2c(c1)sc1ccccc12 [Dibenzothiophene],137 ± 39,105,87.3 ± 1.6,103,85 ± 12,123,115 ± 14,117 ± 11,98.7 ± 1,–,–,–,–
CCCCCCCCCCCC[N+](C)(C)CCOc1ccccc1.[Br-] [Domiphen Bromide],34.9 ± 13,48.7,24.1 ± 1.5,50.1,41.3 ± 10,46.4,27.6 ± 1.8,44 ± 14,28.4 ± 4.7,88.5,80.4,81.7,57.1
Cl.O=C1CCC2(O)C3Cc4ccc(O)c5c4C2(CCN3CC2CC2)C1O5 (stereo unspecified) [Naltrexone HCl],120 ± 20,143,108.5 ± 0.5,108,167 ± 2.8,151,80.3 ± 20,88.9 ± 6,92.9 ± 7.2,–,–,–,–

Structure (SMILES),cell viability (HCI01 [1]),cell viability (HCI03),cell viability (HCI09),cell viability (HCI11),cell viability (HCI13),cell viability (HCI16),cell viability (UCD52 [2]),cell viability (WHIM2 [3]),cell viability (WHIM30 [4]),cell viability (HCI01 [5]),cell viability (UCD52 [6]),cell viability (WHIM2 [7]),cell viability (WHIM30 [8])
Cn1c(COP(=O)(NCCBr)NCCBr)cnc1[N+](=O)[O-],99.5 ± 14,100,123 ± 33,120,153.9 ± 0.46,44.9,81.4 ± 2.1,44.6 ± 2.6,107 ± 2.5,–,–,–,–
COc1cc2c(c(OC)c1OC)-c1ccc(OC)c(=O)cc1C(NC(C)=O)CC2 (stereo unspecified) [Colchicine],141 ± 19,109,120 ± 4.5,102,44.3 ± 2.3,108,146 ± 28,96 ± 9,145 ± 7.8,–,–,–,–
O=P1(N(CCCl)CCCl)NCCCO1 (stereo unspecified) [Cyclophosphamide],107 ± 4.7,98,104.9 ± 0.44,88.5,112 ± 5.9,80.3,99.09 ± 0.21,79.86 ± 0.25,115 ± 14,–,–,–,–
CCNCC.O=C(O)Cc1ccccc1Nc1c(Cl)cccc1Cl [Diclofenac Diethylamine],91.7 ± 19,77.9,88.7 ± 1.8,83.1,70.4 ± 10,113,69 ± 2.6,108 ± 7.9,94.02 ± 0.47,–,–,–,–
CC12CC(=CO)C(=O)CC1CCC1C2CCC2(C)C1CCC2(C)O (stereo unspecified) [Oxymetholone],114 ± 30,97.8,85 ± 38,86.7,54.8 ± 5.8,124,80.6 ± 3.8,90.9 ± 26,135 ± 1.9,–,–,–,–
CC1CNCCc2ccc(Cl)cc21.Cl (stereo unspecified) [Lorcaserin HCl],96.6 ± 5.8,110,100 ± 5.7,81.3,94.9 ± 12,106,90.3 ± 3.9,82.89 ± 0.73,111.3 ± 0.19,–,–,–,–
CC(NC(C)(C)C)C(=O)c1cccc(Cl)c1.Cl (stereo unspecified) [Bupropion hydrochloride],101 ± 2.5,109,99.6 ± 20,85.6,103 ± 1.1,113,90.5 ± 14,104 ± 5.2,121 ± 10,–,–,–,–
O=c1[nH]c2ccccc2n1C1CCN(CCCC(c2ccc(F)cc2)c2ccc(F)cc2)CC1 [Pimozide],103 ± 21,104,48.1 ± 31,70.4,69.39 ± 0.41,103,86.7 ± 16,103 ± 24,93.69 ± 0.39,–,–,–,–
COc1ccc(C(CN(C)C)C2(O)CCCCC2)cc1.Cl (stereo unspecified) [Venlafaxine],103 ± 4.2,139,99.26 ± 0.21,103,124 ± 11,106,119 ± 17,118 ± 10,169 ± 35,–,–,–,–
CCCCCCCCCCCCCCCC[n+]1ccccc1.[Cl-] [Cetylpyridinium Chloride],32.9 ± 12,44.4,16.9 ± 3.2,53.1,25 ± 4.5,42.1,24.2 ± 1.9,36.7 ± 13,28.1 ± 0.9,92.7,67.6,63.4,52.8
Cc1ccc(-n2nccn2)c(C(=O)N2CCN(c3nc4cc(Cl)ccc4o3)CCC2C)c1 (stereo unspecified),136 ± 9.6,88,39.5 ± 27,93.5,101 ± 34,101,91.9 ± 10,118 ± 22,136 ± 3.4,–,–,–,–
C[N+](C)(C)CC(=O)O.[Cl-] [Betaine hydrochloride],111 ± 4.8,123,95.3 ± 4.7,103,113 ± 11,122,82 ± 6.6,95.5 ± 6.1,107 ± 2.4,–,–,–,–
CCCCCCCCCCCCCCCC[N+](C)(C)C.[Br-] [Cetrimonium Bromide (CTAB)],44.3 ± 15,56.5,21.7 ± 7.3,72,26.9 ± 2,69.1,37.5 ± 1.9,42.4 ± 8.1,35.6 ± 1.7,87.8,75.6,74.2,49.2
CC(O)(CS(=O)(=O)c1ccc(F)cc1)C(=O)Nc1ccc(C#N)c(C(F)(F)F)c1 (stereo unspecified) [Bicalutamide],108 ± 8.9,113,90.6 ± 13,90.2,127 ± 3.6,108,89.7 ± 11,90.2 ± 6.4,108 ± 3.1,–,–,–,–
NC(Cc1ccc(N(CCCl)CCCl)cc1)C(=O)O (stereo unspecified) [Melphalan],76 ± 14,116,91.1 ± 6.3,107,77.7 ± 3.6,63.1,75.3 ± 11,58.5 ± 8.7,124 ± 3.2,–,–,–,–
N/C(N)=N\N.Cl [Aminoguanidine hydrochloride],100 ± 16,105,95.2 ± 6.9,64,90 ± 2.4,118,99.6 ± 9.3,95.1 ± 21,53.4 ± 6.4,–,–,–,–
CN(C)C1C(=O)C(C(N)=O)=C(O)C2(O)C(=O)C3=C(O)c4c(O)cccc4C(C)(O)C3C(O)C12.O.O (stereo unspecified) [Oxytetracycline Dihydrate],81.3 ± 15,129,111 ± 22,83.1,123.2 ± 0.95,116,95.3 ± 1.7,72.2 ± 15,123.8 ± 0.32,–,–,–,–
OC(c1ccccc1)(c1ccccc1)C1CCNCC1 [Azacyclonol],98.1 ± 19,137,84.5 ± 38,93.8,79 ± 10,110,95.8 ± 10,109 ± 34,113 ± 2.1,–,–,–,–
CC12CCC3C(CC=C4CC(O)CCC43C)C1CCC2=O (stereo unspecified) [Dehydroepiandrosterone (DHEA)],124 ± 8.8,107,87 ± 21,112,111 ± 12,102,98.2 ± 9.5,93.3 ± 20,111 ± 4,–,–,–,–
